aSyn UTR act: Activators via SNCA 5'UTR binding, MLPCN | activity score, % (tested at 7.5 µM), hits read low | AID 1814 | alpha-synuclein 5'UTR reporter, activators screen | 300,000 compounds, 7.1% hits; in the data active means activity score below about -60%
* hit, by the source's call. Not all results are given here.

`CC1=NN(c2ccccc2)C(=O)/C1=C\c1cn(CCC#N)nc1-c1ccc(Cl)cc1` gave aSyn UTR act -85.4*.
O=C(CN1CC(=O)Oc2ccccc21)OCC(=O)c1cccc(Br)c1 was read as aSyn UTR act -65.6*.
Screening C/C(=C\c1ccc(N)cc1)c1nc2ccccc2[nH]1 returned aSyn UTR act -172.0*.
For O=C(O)/C=C/C(=O)Nc1ccc2nccnc2c1 the results were aSyn UTR act -75.4*.
For Cc1nn(-c2ccccc2)c(Cl)c1/C=N/NC(=O)c1ccccc1F the results were aSyn UTR act -89.4*.
O=c1c(-c2ccc(F)cc2)coc2cc(O)ccc12 was read as aSyn UTR act -93.5*.
COc1ccc(C2=C(C=O)Cc3ccccc3O2)cc1 was read as aSyn UTR act 98.0.
O=C(Nc1ccc2c(c1)oc1ccccc12)c1cccnc1 was read as aSyn UTR act -190.2*.
`COc1ccc(C(CC(=O)Nc2nccs2)n2cccc2)cc1` (stereo not given) gave aSyn UTR act -168.5*.
For COc1cccc(NC(=O)c2ccc3c(c2)CCN3S(C)(=O)=O)c1 the results were aSyn UTR act -118.3*.
Screening O=C(Nc1ccc(F)cc1)Nc1ccc2c(c1)OCO2 returned aSyn UTR act -108.8*.
Screening CC(=O)Nc1ccc(-c2csc(Nc3cc(C)ccn3)n2)cc1 returned aSyn UTR act -100.6*.
`CC1CCC(NC(=O)CNC(=O)c2cccs2)CC1` (stereo not given) gave aSyn UTR act -88.4*.
COc1cc(/C=N/NC(=O)c2cc(C)oc2C)ccc1OCc1ccccc1 was read as aSyn UTR act -101.6*.
For O=C(NC1CC(=O)c2sccc21)c1ccc(Cl)cc1Cl (stereo not given) the results were aSyn UTR act -86.6*.
CCCCNC(=S)Nc1ccc(SC(F)F)cc1 was read as aSyn UTR act -163.7*.
`CCn1cnc2sc(C(=O)Oc3ccc(Br)cc3)c(C)c2c1=O` gave aSyn UTR act -77.0*.
Screening Cc1cccnc1NC(=S)Nc1ccc(F)cc1F returned aSyn UTR act -74.4*.
COC(=O)c1ccc(CN2C(=O)NC(Cc3c[nH]c4ccccc34)C2=O)cc1 (stereo not given) was read as aSyn UTR act -95.5*.
Screening Cc1ccc(S(=O)(=O)/N=C(/NC(=S)Nc2ccccc2)c2ccccc2)cc1 returned aSyn UTR act -126.4*.
Nc1ccc(-c2ncc(-c3ccccc3)o2)cc1 was read as aSyn UTR act 86.4.
Screening COc1cc(/C=C/c2ccc3cccc(O)c3n2)cc(Cl)c1OC returned aSyn UTR act -88.3*.
COC(=O)[C@@H](C)NC(=O)c1ccc2oc(CCc3ccccc3)nc2c1 was read as aSyn UTR act -168.6*.
For Oc1c(C=NCc2ccccc2)sc2ccccc12 the results were aSyn UTR act -103.4*.
For c1cncc(-c2csc(NCc3ccco3)n2)c1 the results were aSyn UTR act -92.3*.
For COc1ccccc1C(=O)Nc1ccc2c(c1)OCCO2 the results were aSyn UTR act -124.3*.
O=C(Cc1ccccc1)NNC(=S)NC(=O)c1cccs1 was read as aSyn UTR act 75.4.
Cc1ccccc1NC(=S)N=Nc1c(O)n(C)c2ccc(S(=O)(=O)N3CCOCC3)cc12 was read as aSyn UTR act 77.9.
For COc1ccc(/C(N)=N/OC(=O)c2ccco2)cc1 the results were aSyn UTR act 60.2.
For CCN(CC)CCn1c(=O)n(-c2ccc(Cl)cc2)c(=O)c2c3c(sc21)CN(C)CC3 the results were aSyn UTR act -66.5*.
For S=C(N/N=C/c1ccc2ncccc2c1)Nc1ccccc1 the results were aSyn UTR act 108.0.
For Cc1cccc(OCc2nc3ccccc3c(=O)n2N)c1 the results were aSyn UTR act -71.4*.
Screening Cc1cc(-c2sccc2Br)nc(-n2cccc2)n1 returned aSyn UTR act -86.8*.
COc1cc(CCC(C)=O)ccc1OC(=O)c1c(F)cccc1Cl was read as aSyn UTR act -185.1*.
Screening Cc1cc(C(=O)CN2CCCCC2)c(C)n1-c1ccc(F)cc1 returned aSyn UTR act -128.9*.
Screening Cc1sc2c(c1C)CN(C(C)(C)C)CN2C(=O)c1ccccc1 returned aSyn UTR act -64.4*.
Screening O=C(N/N=C/c1ccc(Br)o1)c1ccc2c(c1)OCCO2 returned aSyn UTR act -122.8*.
For CCN(CC(=O)NCc1ccc(F)cc1)C(=O)/C=C/c1ccc(OC)c(S(=O)(=O)NC(C)C)c1 the results were aSyn UTR act 63.2.
`COc1ccc2nc(-n3c(O)c(C4=c5ccccc5=NC4=O)[nH]c3=S)sc2c1` gave aSyn UTR act -74.2*.
COCCOCCn1c(/C=C/c2ccccc2)nc2ccccc21 was read as aSyn UTR act -96.6*.
`CC(C)c1nnc(NC(=O)c2cccs2)s1` gave aSyn UTR act -102.0*.
`Cc1onc(-c2c(Cl)cccc2Cl)c1C(=O)N/N=C(\N)COc1ccc(Cl)cc1` gave aSyn UTR act 89.3.
Screening CC1CCN(c2nc(/C=C/c3ccccc3)nc3ccccc23)CC1 returned aSyn UTR act -87.4*.
Screening COC(=O)C1=C(C)N(Cc2ccccc2)C(=NCc2cccc(C(F)(F)F)c2)N[C@H]1c1cccc(F)c1 returned aSyn UTR act 56.6.

Screening results: PubChem, Broad Institute
